The entries come from a sample that favours hits as a whole.
DT40 TDP1 CPT: DT40-hTDP1 cell growth loss with CPT | chicken DT40 Tdp1-/-;hTDP1 cells + 20 nM CPT, ATP luminescence, 48 h | Potency, µM (doses to about 46.2 µM), for inactives: at the top dose activity change, negative = growth inhibition, usual class: inhibitors | hit rate 12% among 420,000; also: potency is read from the fitted curve at half-maximal effect; nearly all actives have a fitted effect of over 55% in size
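Cell growth measured by CellTiter-Glo luminescence after a minimum 48 h, 37 C compound exposure with 20 nM CPT in Tdp1-knockout DT40 cells stably expressing hTDP1, seeded 400/well; qHTS titration format.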
HT1080 IDH1KD tx: kills HT-1080 cells with IDH1 knockdown; HT-1080 IDH1 knockdown viability, ATP luminescence, 48 h; Potency, µM (doses to about 46.1 µM), inactives show at the highest dose activity, negative = toxicity, most hits filed as cytotoxic; hit rate 2% among 360,000;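 also: potency is read from the fitted curve at half-maximal effect; 0% = DMSO wells and -100% = cell-free medium wells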
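Luminescent ATP read-out (CellTiter-Glo, 10 min at room temperature) after 48 h compound exposure at 37 °C gave viability of IDH1-knockdown HT-1080 cells. Activity was normalised to DMSO and cell-free wells, then fitted as concentration-response curves.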
12-LOX inh: blocks human arachidonate 12S-lipoxygenase | P18054 | Potency, µM (top dose mostly 108 µM), for inactives: top-dose activity change, negative = inhibition, most hits filed as inhibitors | hit rate 1.1% among 580,000 | purified 12hLO, xylenol orange hydroperoxide absorbance; also: potency is read from the fitted curve at half-maximal effect
Target sequence (P18054 whole entry, looked up): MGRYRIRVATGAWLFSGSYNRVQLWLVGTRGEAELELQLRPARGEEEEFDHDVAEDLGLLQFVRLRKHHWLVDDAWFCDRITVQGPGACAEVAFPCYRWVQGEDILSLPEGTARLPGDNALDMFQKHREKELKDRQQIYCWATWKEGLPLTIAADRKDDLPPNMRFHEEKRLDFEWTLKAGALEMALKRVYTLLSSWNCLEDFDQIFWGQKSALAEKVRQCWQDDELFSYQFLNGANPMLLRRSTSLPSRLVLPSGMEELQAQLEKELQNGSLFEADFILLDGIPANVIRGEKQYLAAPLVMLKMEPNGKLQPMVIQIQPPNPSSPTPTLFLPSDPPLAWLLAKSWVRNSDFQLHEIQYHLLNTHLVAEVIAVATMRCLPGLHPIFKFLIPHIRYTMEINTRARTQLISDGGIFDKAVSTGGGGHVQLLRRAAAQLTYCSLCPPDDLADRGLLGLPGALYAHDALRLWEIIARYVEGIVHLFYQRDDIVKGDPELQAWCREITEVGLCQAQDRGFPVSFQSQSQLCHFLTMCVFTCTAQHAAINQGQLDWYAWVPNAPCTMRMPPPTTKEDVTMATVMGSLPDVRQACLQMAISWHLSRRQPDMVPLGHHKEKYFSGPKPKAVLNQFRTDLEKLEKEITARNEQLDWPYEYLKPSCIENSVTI
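Hydroperoxide product was detected by ferrous iron/xylenol orange as the 573 to 405 nm absorbance ratio. Arachidonic acid at 40 uM (final) was turned over for 30 min at room temperature by 150 nM human 12hLO, pH 7.0 Hepes buffer, after 15 min compound preincubation.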
HT1080NT lethal: kills 2HG-producing HT-1080-NT fibrosarcoma cells. HT-1080-NT fibrosarcoma viability, CellTiter-Glo ATP luminescence, 48 h. Potency, µM (doses to about 46.1 µM), without a hit: at the top dose activity, negative = less viability, hits mostly cytotoxic. hit rate 1.6% among 360,000;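 also: NT is the 2HG producing partner of a matched IDH1 knockdown line; potency is read from the fitted curve at half-maximal effect; 0% = DMSO-treated cells and -100% = media-only wells without cells; nearly all actives have a fitted effect of over 55% in size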
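HT-1080-NT; 750 cells/well; 5% FBS RPMI; 48 h compound, 37 degrees C; CellTiter-Glo luminescence; curve fitting and curve-class assignment.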
IL1B secr inh: inhibitors of inflammasome signaling (IL-1 beta secretion); THP-1 LPS/ATP IL-1B secretion, AlphaLISA, 16 h; hits give low values; activity change, % at 57.5 µM; hit rate 4.7% among 360,000; AID 743279; in the data active = activity change below about -50%; inconclusive = mostly about -30% to -49%
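THP-1 cells pretreated 1 hr with compounds (up to 57.5 uM final), then stimulated with LPS (250 ng/mL final) plus ATP (1.25 mM final); secreted IL-1B measured by AlphaLISA after 16 hr, decreased signal indicating inhibition.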
TDP1 cell noCPT: qHTS for Inhibitors of human tyrosyl-DNA phosphodiesterase 1 (TDP1): qHTS in cells in absence of CPT | DT40 Tdp1-/- hTDP1 cells, no CPT, ATP luminescence, 48 h | Potency, µM (titrated, usually from 46.2 µM), for inactives: top-dose activity change, negative = growth inhibition, actives largely listed as inhibitors | hit rate 15% among 420,000 | AID 686978, 2013; also: potency is read from the fitted curve at half-maximal effect; nearly all actives have a fitted effect of over 55% in size
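Compound effects on proliferation are scored in DT40 Tdp1-/-;hTDP1 cells in the absence of CPT. ATP levels (CellTiter-Glo luminescence) are recorded after a ≥48 hr, 37 °C incubation.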
The depositor's hits bear a star; i = inactive; ? = inconclusive; / = no result given; [ ] = dose if it differs, or a comment. Unless noted, calls follow the shape of the dose curve; as a rule, active = well fitted curve in the direction sought with a large enough effect; inconclusive = small, poorly fitted or top-dose-only effect, or another doubt; inactive = no such curve, though single readings can be large; an effect the other way counts as inactive or inconclusive. Unless noted, % is scaled to controls: 0 for no effect and ±100 for the full control effect.

SMILES | DT40 TDP1 CPT | HT1080 IDH1KD tx | 12-LOX inh | HT1080NT lethal | IL1B secr inh | TDP1 cell noCPT
NC(=O)C1CCN(C(=O)c2ccc3nc(C(F)(F)F)sc3c2)CC1 | / | / | -6% | / | / | /
COc1cc2ccccc2cc1C(=O)N(CCN(C)C)c1nc2c(C)cccc2s1 | 16µM* | ? | ? | ? | -61* | 23µM*
O=C(O)CCCNC(=O)Cn1nc2c(cc1=O)CCCC2 | / | / | 12% | / | / | /
NC(=S)NN=C1c2ccccc2-c2c(F)c(F)c(F)c(F)c21 | 7.3µM* | ? | ? | -17% | -111* | 12µM*
Cc1ccccc1N=C1Nc2cccc3cccc1c23 | / | / | -9% | / | / | /
Cc1ccn2c(NC3CCCC3)c(-c3ccccn3)nc2c1 | 18µM* | ? | -26% | ? | -96* | 6.5µM*
O=C(NCc1nc2ccccc2[nH]1)C1=C[C@@H](c2csc3ccccc23)C[C@@H](OCc2ccc(CO)cc2)O1 | ? | -4% | 0% | -14% | 0 | 21µM*
COc1ccc(Cl)cc1NC(=O)CN(C)CC(=O)Nc1cc(OC)c(OC)c(OC)c1 | 5.8µM* | 8.2µM* | 27% | 12µM* | 0 | 4.1µM*
COc1cccc(NC(=O)CN(C)C(=O)COc2ccccc2Cc2ccccc2)c1 | ? | -12% | 448% | -5% | 26 | 29µM*
O=C(Nc1cc(S(=O)(=O)N2CCOCC2)ccc1-n1cncn1)c1ccc(Cl)cc1 | ? | 17% | -1% | -6% | ? | 29µM*
O=C1CCN(C(=O)C2CCN(S(=O)(=O)c3ccc4c(c3)CCC4)CC2)CCCCCCN1 | / | / | 31% | / | / | /
CCN(CC)CCN(C(=O)c1ccc2c(c1)CCCC2)c1nc2cc(OC)c(OC)cc2s1 | 23µM* | -13% | / | -2% | -82* | -25%
CC(C)OCC(O)CN1CCN(CCN2C(=O)c3cccc4cccc(c34)C2=O)CC1 (stereo not drawn) | 3% | 0% | -14% | -2% | -22 | ?
CCOC(=O)C1CCCN(C(=O)C2CCN(c3nnc(C)c4c(C)n(-c5ccccc5)nc34)CC2)C1 (stereo not drawn) | ? | / | -18% | / | / | ?
CN1CCN(CC(=O)Nc2nc(-c3ccccc3)cs2)CC1 | -7% | -2% | -14% | 3% | 16 | 0%
Cc1[nH]c2ccc(F)cc2c1CC(=O)NCC(F)(F)F | / | / | 33% | / | / | /
BrC(/C=N/N1CCN(Cc2ccccc2)CC1)=C/c1ccccc1 | 13µM* | 7% | 0% | -6% | -82* | 6.5µM*
O=C(NCCc1ccc(Cl)cc1)c1nc(-c2cccc(F)c2)n2c1CCCCC2 | 18µM* | / | -8% | / | / | 9.2µM*
CCOC(=O)C(=CNc1ccc(O)c(C(=O)OC)c1)C(=O)OCC | ? | 10% | ? | -1% | 23 | -29%
O=C(CN1CCOCC1)Nc1nc(-c2ccccc2)cs1 | -11% | 1% | 0% | 1% | -6 | ?
CN(Cc1ccccc1N1CCCCC1)C(=O)c1cccc(S(=O)(=O)N2CCOCC2)c1 | / | / | 1% | / | / | /
O=S(=O)(c1ccccc1)c1nc(-c2ccco2)oc1N1CCCCC1 | 1% | -3% | ? | 0% | 15 | ?
CCc1ccc(N2CC(c3noc(-c4ccco4)n3)CC2=O)cc1 (stereo not drawn) | / | / | -7% | / | / | /
COc1cccc(NC(=O)c2cn(C)c(=O)c3cc(OC)c(OC)cc23)c1 | 8.2µM* | 10% | 0% | -2% | 8 | 15µM*
COc1ccc(OC)c(NC(=O)c2ccccc2NS(=O)(=O)c2cccc3cccnc23)c1 | 3% | -2% | i | -4% | 5 | 29µM*
SMILES | DT40 TDP1 CPT | HT1080 IDH1KD tx | 12-LOX inh | HT1080NT lethal | IL1B secr inh | TDP1 cell noCPT
OC(COc1c(F)cc(Br)cc1F)CN1CCN(c2ccc(F)cc2)CC1 (stereo not drawn) | ? | -3%[9.24 µM] | ? | -21% | -20 | 18µM*
CCOc1ccc(CNC(=O)c2ccc3c(c2)c(C)c(C)n3Cc2ccccc2)cc1OC | 12µM* | / | -17% | / | / | 15µM*
CN1C[C@@H](NC(=O)c2ccccc2)C[C@H]1c1nc(-c2ccc3c(c2)OCO3)no1 | / | / | 5%[176 µM] | / | / | /
COc1cc(-c2ccc(NC(=O)CN3CCC(C)CC3)c(OC)c2)ccc1NC(=O)CN1CCC(C)CC1 | 23µM* | -30% | 1% | -28% | -1 | 18µM*
COc1cc(CNc2ccc3[nH]c(=O)[nH]c3c2)cc(Br)c1OCc1ccc(F)cc1 | 7.3µM* | -20% | 0% | -7% | / | 15µM*
Cc1cccc(-c2nc(SCc3noc(CCC(=O)Nc4ccc5ccccc5c4)n3)n[nH]2)c1 | / | / | -19% | / | / | /
NS(=O)(=O)c1ccc(CCNC(=O)c2cc(S(=O)(=O)N3CCCCC3)ccc2Cl)cc1 | -12% | -4% | -6% | -4% | 14 | -26%
Cc1ccc(C)c(S(=O)(=O)c2nnn3c2nc(NC(C)C)c2sccc23)c1 | 23µM* | / | -29% | / | / | ?
COc1ccc(-c2[nH]nc3nc(N4CCN(C(=O)c5ccoc5)CC4)cc(C(F)(F)F)c23)cc1 | 8.2µM* | ? | 0% | ? | -27 | 8.2µM*
CCOc1cccc(CNn2cnnc2)c1OCc1ccccc1Cl | -18% | 3% | -7% | 0% | -7 | -29%
CC1CCCN(C(=O)Cc2cn(Cc3cccc(Cl)c3)c3ccccc23)C1 (stereo not drawn) | ? | ? | -24% | ? | -76* | 15µM*
Cc1ccc(NC(=O)CSC2=NC(C)(C)N=C2c2ccc(Cl)cc2)cc1C | / | / | -10% | / | / | /
COc1ccc(-c2cnc3c(NC(C)=O)cc(-c4ccsc4)cn23)cc1OC | 16µM* | -28% | / | -23% | ? | 21µM*
O=C(Nc1ccc2nc(-c3ccco3)c(-c3ccco3)nc2c1)N1CCCCCC1 | 12µM* | ? | / | -29% | ? | 15µM*
CCOc1ccc(NC(=O)CSc2nc3ccsc3c(=O)n2C(C)CC)cc1 (stereo not drawn) | ? | / | -26% | / | / | 10µM*
C/C(=N/NS(=O)(=O)c1ccc(Cl)cc1)c1ccncc1 | ? | 3% | ? | 1% | -1 | 11%
Cc1ccc(Cn2c(O)c(N=NC(=S)Nc3ccccc3F)c3cc(S(=O)(=O)N4CCOCC4)ccc32)cc1 | 3.7µM* | -12% | -6% | -12% | -12 | 2.1µM*

Bioassay records: PubChem BioAssay, National Center for Advancing Translational Sciences (NCATS)
